Assay results reported in PubChem BioAssay (NCI).
About 83,000 compounds went through this panel and 20% of them were active in at least one assay; those are over-represented in the sample as a whole.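 How to read the values: 0–100, growth inhibition (40 = 60% inhibited); 0, no net growth; -100 to 0, cell death (-40 = 40% of starting cells died; -100 = all dead).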 Calls of active or inactive are those of the source. Rule for the calls: active = growth percent below 10; inactive = the rest.

What was measured:
Assay in all cases: NCI-60 one-dose screen, 48 h (100 = growth as untreated, 0 = no growth, -100 = all killed)
Conditions in all cases: 10 µM unless noted
SR leukemia = system: SR leukemia
RPMI-8226 leukemia = system: RPMI-8226 leukemia
OVCAR-8 ovarian = system: OVCAR-8 ovarian
OVCAR-5 ovarian = system: OVCAR-5 ovarian
OVCAR-4 ovarian = system: OVCAR-4 ovarian
SK-OV-3 ovarian = system: SK-OV-3 ovarian
IGROV1 ovarian = system: IGROV1 ovarian
OVCAR-3 ovarian = system: OVCAR-3 ovarian
NCI/ADR-RES ovarian = system: NCI/ADR-RES ovarian
HS 578T breast = system: HS 578T breast

Measured: growth

NC(CSC(c1ccccc1)(c1ccccc1)c1ccccc1)C(=O)NCC(=O)O (configuration not stated)
inactive: SR leukemia 34.1% | RPMI-8226 leukemia 49.3% | OVCAR-8 ovarian 70.7% | OVCAR-5 ovarian 94.7% | OVCAR-4 ovarian 100% | SK-OV-3 ovarian 35% | IGROV1 ovarian 72.6% | OVCAR-3 ovarian 98% | NCI/ADR-RES ovarian 108%

CCCCCCCCCCCCCCCCCCOP(=O)(O)O
inactive: SR leukemia 103% | RPMI-8226 leukemia 100% | OVCAR-8 ovarian 97.5% | OVCAR-5 ovarian 103% | OVCAR-4 ovarian 117% | SK-OV-3 ovarian 109% | IGROV1 ovarian 110% | OVCAR-3 ovarian 113% | NCI/ADR-RES ovarian 108%

CC1(C)N=C(N)N=C(N)N1c1cccc(CCCCOc2ccccc2)c1
active: RPMI-8226 leukemia 8.3%
inactive: SR leukemia 31.6% | OVCAR-8 ovarian 19.9% | OVCAR-5 ovarian 29.6% | OVCAR-4 ovarian 61% | SK-OV-3 ovarian 41.8% | IGROV1 ovarian 26.6% | OVCAR-3 ovarian 26.5% | NCI/ADR-RES ovarian 107%

CCS(=O)(=O)N[C@@H]1O[C@H](COC(C)=O)C(OC(C)=O)[C@H](OC(C)=O)C1OC(C)=O (some centres not stated)
inactive: SR leukemia 104% | RPMI-8226 leukemia 105% | OVCAR-8 ovarian 98.6% | OVCAR-5 ovarian 98.8% | OVCAR-4 ovarian 102% | SK-OV-3 ovarian 97.3% | IGROV1 ovarian 106% | OVCAR-3 ovarian 101% | NCI/ADR-RES ovarian 108%

CSCc1ncc(-c2ccc(C(F)(F)F)cc2)c(NC2CCCCCC2)n1
inactive: SR leukemia 13.4% [25 µM] | OVCAR-8 ovarian 75.1% [25 µM] | OVCAR-5 ovarian 97% [25 µM] | OVCAR-4 ovarian 83% [25 µM] | SK-OV-3 ovarian 97.9% [25 µM] | IGROV1 ovarian 81.2% [25 µM] | OVCAR-3 ovarian 39.4% [25 µM] | NCI/ADR-RES ovarian 74.9% [25 µM]
active: RPMI-8226 leukemia 3.14% [25 µM]

CC(=N\N=C(N)N)/C(=N/N=C(N)N)c1ccccc1
inactive: SR leukemia 89.3% | RPMI-8226 leukemia 91.7% | OVCAR-8 ovarian 83.1% | OVCAR-5 ovarian 96.1% | OVCAR-4 ovarian 79.2% | SK-OV-3 ovarian 102% | IGROV1 ovarian 91.4% | OVCAR-3 ovarian 97.9% | NCI/ADR-RES ovarian 90.2%

COC(=O)c1ccc2[nH]c(O)c(C(=Nc3ccc(N(C)C(=O)CN4CCN(C)CC4)cc3)c3ccc(N)cc3)c2c1
active: SR leukemia 3.76%
inactive: RPMI-8226 leukemia 84% | OVCAR-8 ovarian 116% | OVCAR-5 ovarian 77.8% | OVCAR-4 ovarian 73.7% | SK-OV-3 ovarian 85.6% | IGROV1 ovarian 46.6% | HS 578T breast 45.2% | NCI/ADR-RES ovarian 113%

COc1ccccc1CNCCCN1C(=O)c2ccc3c4c(ccc(c24)C1=O)C(=O)N(CCCNCc1ccccc1OC)C3=O
active: SR leukemia -45.7% | RPMI-8226 leukemia -31.8% | OVCAR-8 ovarian -47.1% | OVCAR-5 ovarian -27.4% | OVCAR-4 ovarian -96.5% | SK-OV-3 ovarian 0% | IGROV1 ovarian -58.2% | OVCAR-3 ovarian -59.9% | NCI/ADR-RES ovarian -2.55%
